Results filed as inconclusive are left out. Entries that show only a call come without a potency. A number with no mark means an inactive call. Activity calls are given as the source filed them. The call rests on the fitted dose curve; in most records, active means well fitted inhibition curve with a large enough effect; inconclusive means small, poorly fitted or top-dose-only effect; inactive means no such curve, though single readings can be large or run the other way.
Experiments:
[1] = system: Zika virus NS2B-NS3 protease (unlinked complex); experiment: Primary screen GU Rhodamine qHTS for Zika virus inhibitors: Unlinked NS2B-NS3 protease assay (AID 1347159); further: nearly all actives have a fitted effect of over 60% in size
Method in brief: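 Enzyme 25 nM in Tris-HCl pH 8.0 + 0.01% Tween 20; compounds up to 114 microM, 15 min RT dark; + Rhod110 substrate 1.5 microM; read t0 and 15 min; delta fluorescence → % inhibition → 4-parameter Hill fit.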

[2] = system: Zika virus NS2B-NS3 protease (linked construct); experiment: Primary screen NINDS Rhodamine qHTS for Zika virus inhibitors (AID 1347160); further: nearly all actives have a fitted effect of over 55% in size
Method in brief: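 Enzyme (25 nM, linked NS2B-NS3) was preincubated 15 min with compound in 10 mM Tris-HCl pH 8.0, 0.01% Tween 20. Rhodamine110 substrate (1.5 microM) was then added and fluorescence read at start and after 15 min.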

In the case of CC(Nc1ncnc2nc[nH]c12)c1cc2cccc(Cl)c2c(=O)n1-c1ccccc1 (stereo not drawn), the Potency [1] was “inactive” and the Potency [2] was “inactive”.

With CC(C)C(NC(=O)c1ccc2ccccc2n1)C(=O)NC(CC(=O)O)C(=O)COc1c(F)cccc1F (stereo not drawn) the Potency [1] was “inactive” and the Potency [2] was “inactive”.

For CC1(O)CCCC2(C)C1CCC13CC(CO)C(CCC12)C3 (stereo not drawn), the Potency [1] was “inactive” and the Potency [2] was “inactive”.

With N#Cc1ccc(C(=O)N2CCC3(CC2)N=C(N)c2c(F)ccc(F)c2N3)cn1 the Potency [1] was “inactive” and the Potency [2] was “inactive”.

In the case of Cc1ccc(-c2c(C(=O)CF)n(CCCO)c3ncnc(N)c23)cc1, the Potency [1] was “inactive” and the Potency [2] was “inactive”.

In the case of N#Cc1cc(F)cc(-c2nc(-c3ccccn3)no2)c1, the Potency [1] was “inactive” and the Potency [2] was “inactive”.

In the case of C[C@@H]1O[C@@H](O[C@H]2[C@H](OC(=O)[C@]34CCC(C)(C)C[C@H]3C3=CCC5[C@@]6(C)CC[C@H](O[C@@H]7O[C@H](C(=O)O)[C@@H](O)[C@H](O)[C@H]7O[C@@H]7O[C@H](CO)[C@H](O)[C@H](O)[C@H]7O)[C@@](C)(C=O)C6CC[C@@]5(C)[C@]3(C)C[C@H]4O)O[C@H](C)[C@H](O[C@@H]3O[C@H](C)[C@H](O)[C@H](O)[C@H]3O)[C@@H]2O)[C@H](O)[C@H](O)[C@H]1O[C@@H]1OC[C@@H](O)[C@H](O[C@@H]2O[C@H](CO)[C@@H](O)[C@H](O)[C@H]2O)[C@H]1O (stereo partly drawn), the activity change, negative = inhibition [1] was 4.39% [at 19.1 µM] and the outcome [2] was “inactive [at 10.7 µM]”.

With CO[C@H]1O[C@@H]2O[C@]3(C)CC[C@H]4[C@H](C)CC[C@@H]([C@H]1C)[C@@]24OO3 the Potency [1] was “inactive” and the Potency [2] was “inactive”.

In the case of COC(=O)CC(C)(O)CC(=O)OCc1ccc(O[C@@H]2O[C@H](CO)[C@@H](O)[C@H](O)[C@H]2O)cc1 (stereo partly drawn), the Potency [1] was “inactive” and the Potency [2] was “inactive”.

Reference: PubChem BioAssay (NCATS)
